# According to PubChem BioAssay (EPA / NIEHS):
# Activity calls are given as the source filed them. The calls were made as follows: active = hit-call score of the fitted dose curve at least 0.9, where 1 is the maximum; inactive = score below 0.9.
# Legend:
# [1] = read-out: catalase (CAT), CAT (gene 847); experiment: LTEA_HepaRG_CAT: Life Technologies and Expression Analysis (LTEA) Assay for catalase (CAT) using HepaRG (AID 2283452); settings: mRNA level, 48 h; actives raise or lower the signal
# Procedure, shortened: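 Expression of CAT was quantified by TaqMan qRT-PCR with ACTB/GAPDH/POLR2A normalization after 48 h chemical exposure of HepaRG. Eight-point half-log series, top 100 uM, in 0.5% DMSO; gain or loss fitted against vehicle.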
# [2] = read-out: flavin-containing dimethylaniline monooxygenases 3 (FMO3), FMO3 (gene 2328); experiment: LTEA_HepaRG_FMO3: Life Technologies and Expression Analysis (LTEA) Assay for flavin-containing dimethylaniline monooxygenases 3 (FMO3) using HepaRG (AID 2283453); settings: mRNA level, 48 h; actives raise or lower the signal;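 as to AC50: differentiated human HepaRG liver cells in serum-free induction medium; FMO3 transcript by TaqMan qRT-PCR normalized to ACTB GAPDH and POLR2A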
# Procedure, shortened: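 HepaRG, 48 h exposure, 8-pt half-log series from 100 uM, 0.5% DMSO vehicle, duplicates; FMO3 transcript by Fluidigm TaqMan qRT-PCR, housekeeping-normalized; gain/loss fit vs DMSO.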
# [3] = read-out: Cytochrome P450 (CYP1A1), CYP1A1 (gene 1543); experiment: LTEA_HepaRG_CYP1A1: Life Technologies and Expression Analysis (LTEA) Assay for Cytochrome P450 (CYP1A1) using HepaRG (AID 2283454); settings: mRNA level, 48 h; actives raise or lower the signal
# Procedure, shortened: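 CYP1A1 transcript levels measured by Fluidigm qRT-PCR against three housekeeping genes, 48 h after chemical dosing of human HepaRG cells (highest concentration 100 uM, half-log steps, 0.5% DMSO vehicle). Gain or loss of signal fitted relative to DMSO.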
# [4] = read-out: Forkhead box O1 (FOXO1), FOXO1 (gene 2308); experiment: LTEA_HepaRG_FOXO1: Life Technologies and Expression Analysis (LTEA) Assay for Forkhead box O1 (FOXO1) using HepaRG (AID 2283456); settings: mRNA level, 48 h; actives raise or lower the signal
# Procedure, shortened: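 Readout is FOXO1 transcript level by multiplexed qRT-PCR against three housekeeping genes, curve-fitted in both directions relative to 0.5% DMSO vehicle. Human HepaRG cultures received chemicals for 48 h, up to 100 uM in half-log steps.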
# [5] = CEETOX_H295R_TESTO: CeeTox H295R High-throughput Steroidogenesis Assay for Testosterone (TESTO) (AID 2283457); settings: actives raise or lower the signal
# Procedure, shortened: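 Testosterone secreted into the medium over 48 h by H295R cells (maximum passage 10) was quantified by LC-MS/MS after MTBE extraction. Fitted in both directions against DMSO, with concentrations diluted until MTT viability was ≥70%.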
# [6] = read-out: growth arrest and DNA damage 45 (GADD45A), GADD45A (gene 1647); experiment: LTEA_HepaRG_GADD45A: Life Technologies and Expression Analysis (LTEA) Assay for growth arrest and DNA damage 45 (GADD45A) using HepaRG (AID 2283458); settings: mRNA level, 48 h; actives raise or lower the signal
# Procedure, shortened: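 Human HepaRG liver cells are treated in duplicate for 48 h with chemicals in 0.5% DMSO, highest concentration 100 uM. Expression is read by qRT-PCR and analyzed in both directions against vehicle.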
# [7] = read-out: Forkhead box O3 (FOXO3), FOXO3 (gene 2309); experiment: LTEA_HepaRG_FOXO3: Life Technologies and Expression Analysis (LTEA) Assay for Forkhead box O3 (FOXO3) using HepaRG (AID 2283459); settings: mRNA level, 48 h; actives raise or lower the signal
# Procedure, shortened: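 HepaRG, 48 h post-dose; 8 conc., half-log from 100 uM, 0.5% DMSO, duplicates; serum-free induction medium. Readout: FOXO3 mRNA, TaqMan qRT-PCR, housekeeping-normalized. Bidirectional curve fit vs DMSO baseline.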
# [8] = read-out: ABC Transporter (ABCB1), ABCB1 (gene 5243); experiment: LTEA_HepaRG_ABCB1: Life Technologies and Expression Analysis (LTEA) Assay for ABC Transporter (ABCB1) using HepaRG (AID 2283460); settings: mRNA level, 48 h; actives raise or lower the signal
# Procedure, shortened: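 Expression of ABCB1 was quantified by qRT-PCR against three housekeeping genes after human HepaRG cultures received test chemicals for 48 hours. Concentrations spanned eight half-log steps topping at 100 uM in 0.5% DMSO; gain or loss of signal was fitted relative to vehicle.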
# [9] = read-out: growth arrest and DNA damage 45 (GADD45B), GADD45B (gene 4616); experiment: LTEA_HepaRG_GADD45B: Life Technologies and Expression Analysis (LTEA) Assay for growth arrest and DNA damage 45 (GADD45B) using HepaRG (AID 2283461); settings: mRNA level, 48 h; actives raise or lower the signal
# Procedure, shortened: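 Transcript level quantified by Fluidigm TaqMan qRT-PCR with three housekeeping genes for normalization, analyzed for up- or down-regulation against 0.5% DMSO. HepaRG cultures dosed 48 h at eight half-log concentrations up to 100 uM, duplicates.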
# [10] = read-out: ABC Transporter (ABCC3), ABCC3 (gene 8714); experiment: LTEA_HepaRG_ABCC3: Life Technologies and Expression Analysis (LTEA) Assay for ABC Transporter (ABCC3) using HepaRG (AID 2283462); settings: mRNA level, 48 h; actives raise or lower the signal
# Procedure, shortened: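 Transcript level by TaqMan qRT-PCR, normalised to three housekeeping genes, fitted in both directions relative to vehicle. Chemicals tested in duplicate at eight half-log concentrations up to 100 uM for 48 h on HepaRG cells (0.5% DMSO).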
# [11] = read-out: ABC Transporter (ABCB11), ABCB11 (gene 8647); experiment: LTEA_HepaRG_ABCB11: Life Technologies and Expression Analysis (LTEA) Assay for ABC Transporter (ABCB11) using HepaRG (AID 2283463); settings: mRNA level, 48 h; actives raise or lower the signal
# Procedure, shortened: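 ABCB11 transcript levels are read by Fluidigm TaqMan qRT-PCR after 48 h chemical treatment of human HepaRG cells. Concentrations span 100 uM downward in half-log steps with 0.5% DMSO; gain or loss is fitted against DMSO controls.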
# [12] = read-out: ABC Transporter (ABCC2), ABCC2 (gene 1244); experiment: LTEA_HepaRG_ABCC2: Life Technologies and Expression Analysis (LTEA) Assay for ABC Transporter (ABCC2) using HepaRG (AID 2283464); settings: mRNA level, 48 h; actives raise or lower the signal
# Procedure, shortened: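 Endpoint is ABCC2 transcript level from qRT-PCR, normalized to three housekeeping genes and fitted bidirectionally relative to DMSO. Human HepaRG cells received test chemical for 48 h at up to 100 uM (8 points, half-log steps, 0.5% DMSO), duplicate wells.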
# [13] = read-out: Broad substrate specificity ATP-binding cassette transporter ABCG2 (Homo sapiens) (UniProt Q9UNQ0); experiment: LTEA_HepaRG_ABCG2: Life Technologies and Expression Analysis (LTEA) Assay for ABC Transporter (ABCG2) using HepaRG (AID 2283465); settings: mRNA level, 48 h; actives raise or lower the signal
# Procedure, shortened: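 Read-out is ABCG2 mRNA induction or loss quantified by qRT-PCR after 48 h chemical treatment of human HepaRG cells, normalized to three housekeeping genes. Concentrations reached 100 uM top in half-log steps; fitting was bidirectional against 0.5% DMSO.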
# [14] = read-out: ATP-citrate lyase (ACLY), ACLY (gene 47); experiment: LTEA_HepaRG_ACLY: Life Technologies and Expression Analysis (LTEA) Assay for ATP-citrate lyase (ACLY) using HepaRG (AID 2283466); settings: mRNA level, 48 h; actives raise or lower the signal
# Procedure, shortened: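 HepaRG, 48 h exposure, 8-pt half-log dilutions (top 100 uM), 0.5% DMSO. Readout: ACLY mRNA, TaqMan qRT-PCR, housekeeping-normalized (ACTB/GAPDH/POLR2A). Bidirectional curve fit vs DMSO.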
# [15] = read-out: Peroxisomal acyl-coenzyme A oxidase 1 (ACOX1) gene, ACOX1 (gene 51); experiment: LTEA_HepaRG_ACOX1: Life Technologies and Expression Analysis (LTEA) Assay for Peroxisomal acyl-coenzyme A oxidase 1 (ACOX1) gene using HepaRG (AID 2283467); settings: mRNA level, 48 h; actives raise or lower the signal
# Procedure, shortened: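 Measured by qRT-PCR against three housekeeping genes: ACOX1 transcript change in human HepaRG cells after 48 h dosing. Concentrations ran up to 100 uM in half-log steps. Curves were fitted bidirectionally relative to 0.5% DMSO.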
# [16] = read-out: Alkaline Phosphatase, Placental (ALPP) gene, ALPP (gene 250); experiment: LTEA_HepaRG_ALPP: Life Technologies and Expression Analysis (LTEA) Assay for Alkaline Phosphatase, Placental (ALPP) gene using HepaRG (AID 2283468); settings: mRNA level, 48 h; actives raise or lower the signal
# Procedure, shortened: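 ALPP transcript level, measured by qRT-PCR and normalized to three housekeeping genes (ACTB, GAPDH, POLR2A), after 48 h dosing of differentiated HepaRG in serum-free induction medium. Top concentration 100 uM with half-log dilutions (8 points, 0.5% DMSO, duplicates); bidirectional fitting relative to DMSO.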
# [17] = read-out: Bcl-2 (BAD) gene, BAD (gene 572); experiment: LTEA_HepaRG_BAD: Life Technologies and Expression Analysis (LTEA) Assay for Bcl-2 (BAD) gene using HepaRG (AID 2283469); settings: mRNA level, 48 h; actives raise or lower the signal
# Procedure, shortened: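 BAD transcript change, measured by qRT-PCR against three housekeeping genes and fitted in both directions relative to 0.5% DMSO, after 48 h chemical treatment of human HepaRG liver cells at concentrations up to 100 uM.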
# [18] = read-out: Bcl-2 (BAX) gene, BAX (gene 581); experiment: LTEA_HepaRG_BAX: Life Technologies and Expression Analysis (LTEA) Assay for Bcl-2 (BAX) gene using HepaRG (AID 2283470); settings: mRNA level, 48 h; actives raise or lower the signal
# Procedure, shortened: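 Concentration-response endpoint fitted in both directions relative to 0.5% DMSO vehicle. Human HepaRG cultures receive test chemicals for 48 h at up to 100 uM; BAX mRNA is quantified by qRT-PCR against housekeeping genes.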
# [19] = read-out: adenosine kinase (ADK) gene, ADK (gene 132); experiment: LTEA_HepaRG_ADK: Life Technologies and Expression Analysis (LTEA) Assay for adenosine kinase (ADK) gene using HepaRG (AID 2283471); settings: mRNA level, 48 h; actives raise or lower the signal
# Procedure, shortened: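 HepaRG (human liver), 48 h chemical exposure, 8-pt half-log series, top 100 uM, 0.5% DMSO vehicle. Readout: ADK mRNA by qRT-PCR vs housekeeping genes; bidirectional curve fit relative to DMSO baseline.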
# [20] = read-out: CFLAR gene, CFLAR (gene 8837); experiment: LTEA_HepaRG_CFLAR: Life Technologies and Expression Analysis (LTEA) Assay for CFLAR gene using HepaRG (AID 2283455); settings: mRNA level, 48 h; actives raise or lower the signal
# Procedure, shortened: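 HepaRG, 48 h exposure, 8-pt conc-response (100 uM top, half-log), 0.5% DMSO vehicle, duplicates. CFLAR expression by qRT-PCR; ACTB/GAPDH/POLR2A normalization; gain or loss fit vs DMSO baseline.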
# Chain of Broad substrate specificity ATP-binding cassette transporter ABCG2 (Homo sapiens) (Q9UNQ0 whole entry, looked up): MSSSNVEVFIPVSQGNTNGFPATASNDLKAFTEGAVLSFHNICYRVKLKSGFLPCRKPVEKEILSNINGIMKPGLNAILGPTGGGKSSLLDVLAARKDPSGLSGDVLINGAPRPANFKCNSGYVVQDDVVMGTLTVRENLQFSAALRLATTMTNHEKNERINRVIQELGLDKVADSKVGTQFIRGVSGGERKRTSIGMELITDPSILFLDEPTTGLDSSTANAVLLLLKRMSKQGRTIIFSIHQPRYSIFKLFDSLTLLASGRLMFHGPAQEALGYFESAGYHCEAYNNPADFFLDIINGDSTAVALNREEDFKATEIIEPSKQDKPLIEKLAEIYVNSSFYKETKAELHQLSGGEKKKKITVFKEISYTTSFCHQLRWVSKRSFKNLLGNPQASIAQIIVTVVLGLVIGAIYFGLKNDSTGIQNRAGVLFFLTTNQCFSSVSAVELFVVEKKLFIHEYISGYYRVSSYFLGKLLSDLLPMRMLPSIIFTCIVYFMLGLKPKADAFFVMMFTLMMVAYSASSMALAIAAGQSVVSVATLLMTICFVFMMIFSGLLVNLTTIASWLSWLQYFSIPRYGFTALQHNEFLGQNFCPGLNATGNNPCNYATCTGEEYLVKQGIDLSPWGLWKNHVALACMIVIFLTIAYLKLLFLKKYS
compound,measurement,setting,value
CC(C)N(Cc1ccccc1)C(=O)C(C)(C)C,outcome,[1],inactive
same,outcome,[2],inactive
same,AC50,[3],50 µM (active)
same,outcome,[4],inactive
same,outcome,[5],inactive
same,outcome,[6],inactive
same,outcome,[7],inactive
same,outcome,[8],inactive
same,outcome,[9],inactive
same,outcome,[10],inactive
same,outcome,[11],inactive
same,AC50,[12],50 µM (active)
same,outcome,[13],inactive
same,outcome,[14],inactive
same,outcome,[15],inactive
same,outcome,[16],inactive
same,outcome,[17],inactive
same,outcome,[18],inactive
same,outcome,[19],inactive
CCCCOC(=O)c1ccccc1C(=O)OCc1ccccc1,outcome,[1],inactive
same,outcome,[2],inactive
same,AC50,[3],15.1 µM (active)
same,outcome,[20],inactive
same,outcome,[4],inactive
same,outcome,[6],inactive
same,outcome,[7],inactive
same,outcome,[8],inactive
same,outcome,[9],inactive
same,outcome,[10],inactive
same,outcome,[11],inactive
same,outcome,[12],inactive
same,outcome,[13],inactive
same,outcome,[14],inactive
same,outcome,[15],inactive
same,outcome,[16],inactive
same,outcome,[17],inactive
same,outcome,[18],inactive
same,outcome,[19],inactive
Nc1ccc(N=Nc2ccccc2)cc1,AC50,[1],14.9 µM (active)
same,AC50,[2],19.1 µM (active)
same,AC50,[3],35.8 µM (active)
same,AC50,[20],20.8 µM (active)
same,AC50,[4],30.9 µM (active)
same,outcome,[6],inactive
same,AC50,[7],18.4 µM (active)
same,AC50,[8],15.5 µM (active)
same,AC50,[9],29 µM (active)
same,AC50,[11],13.8 µM (active)
same,AC50,[12],13.2 µM (active)
same,AC50,[13],13 µM (active)
same,AC50,[14],13.3 µM (active)
same,AC50,[15],14 µM (active)
same,outcome,[16],inactive
same,outcome,[17],inactive
same,AC50,[18],6.31 µM (active)
same,AC50,[19],10.7 µM (active)
